The record followed here is PubChem BioAssay (NCI).

Several values for one entry are separate records, joined by “and”; a condition that tells them apart may be missing. Identical values can stand only once. Compounds without any hit were thinned out: in the full panel of roughly 83,000, 20% have a hit.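 Single-concentration screen, 48 h exposure, 96-well plates. Endpoint: percent growth. Below 10 = active.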 Values without a mark were called inactive. Activity calls are given as the source filed them.

In the assay the test system is MDA-MB-468 breast. The assay can be described thus: NCI-60 one-dose screen, 48 h (100 = growth as untreated, 0 = no growth, -100 = all killed). The following applies: 10 µM unless noted.
In the case of `NC(=S)n1c(=O)n(-c2cccc(C(F)(F)F)c2)c(=O)c2cc(-c3ccc(F)cc3F)ccc21`, the growth was 1.23% (active).
With `Cc1cc(O)cc2c1[C@H]1CC[C@]3(C)[C@@H](O)CC[C@H]3[C@@H]1C=C2` the figure was 96.8%; with `COc1ccc(C2CC(c3cccc(OCCCCOc4cccc(C5=NN(C(C)=O)C(c6ccc(OC)cc6)C5)c4)c3)=NN2C(C)=O)cc1` (stereo not given), 23.7%; with `Cc1ccc2[nH]c(=O)c3c(c2c1)OC(N)=C(C#N)C31C(=O)c2cccc3cccc1c23` (stereo not given), 95.1%.
For `CCC(C)NC(=O)c1ccccc1C` (stereo not given), the growth was 86.7%.
Take `COc1cc(CNC(=O)CCCC/C=C/C(C)C)ccc1O`: the growth was 94.6% and 98.5%.
Under `C(=N\Nc1ncc(-c2cc3cc4c(cc3o2)OCO4)s1)/c1ccco1` stands 27.3%; under `CCCCNC(=O)c1ccccc1C`, 82.3%.
Under `Nc1nc(I)c2ncn(C3OC(CO)C(O)C3O)c2n1` (stereo not given) stands 115%; under `Cn1c2ccccc2c2nn(C(=O)c3ccccc3)c(=O)nc21`, 107%; under `Cn1c(=O)c2c(ncn2CC(=O)Nc2ccc(S(N)(=O)=O)cc2)n(C)c1=O`, 102%.
With `OCCNc1nccc(N2CCN(c3ccnc4cc(Cl)ccc34)CC2)n1` the figure was 54.8%.
For `O=C(Nc1ccc(Nc2cc(Nc3ccccc3)ncn2)cc1)Nc1cc(C(F)(F)F)ccc1F`, the growth was 55.3%.
Under `O=C1c2c(O)cc(O)cc2OC(c2ccc(O)c(O)c2)C1O` (stereo not given) stands 112%.
On to `CNC(=O)c1cc(-n2ccc3cc(NC(=O)Nc4ccc(N5CCN(C)CC5)c(C(F)(F)F)c4)ccc32)ccn1`, for which the growth is 59.7%.
On to `Cc1ccccc1C(=O)c1ccccc1C(=O)O`, for which the growth was 108%.
With `COc1cc(/C=C\c2cc(OC)c(OC)c(OC)c2)cc(NC(=O)/C=C/c2cc(OC)c(OC)c(OC)c2)c1OC`, the growth is 36%.
Regarding `COc1ccc(-c2nc3sccn3c2-c2cc(-c3cc(OC)c(OC)c(OC)c3)on2)cc1`, the growth is 100%.
On to `Cc1cc(NC(=O)CNc2nc(Oc3ccc(F)cc3)nc(-c3ccc(F)cc3)n2)ccc1Cl`, for which the growth is 92.5%.
Turning to `O=C1C=CC(=O)N1c1ccccn1`, the growth was 114%.
As to `C#Cc1cccc(NC(=O)c2ccc(NC(=O)C=C)cc2)c1`, the growth is 14.6% [8.25 µM].
With `COc1cccc(CCC2C(=O)CCCC2=O)c1` the figure was 115%; with `O=C(CN1CCN(c2cc3c(cc2F)c(=O)c(C(=O)O)cn3C2CC2)CC1)Nc1ccc(Cl)cc1`, 86% and 91.1%; with `O=C(CCl)Oc1ccc(OC(=O)CCl)cc1`, 78.4%.
Under `COc1cc(OC)c2sc(-c3ccc(-n4cncc4-c4ccc(OC)c(N)c4)cc3)nc2c1` stands 80.6%.
For the compound `N#Cc1cnn(C(=O)c2nn(-c3ccc(Cl)cc3)cc2O)c1N`, the growth was 32.1%.
Regarding `COc1cc(C(=O)/C=C/c2c(Cl)nc3sccn23)cc(OC)c1OC`, the growth is 60.1%.
Turning to `CN(C)c1ccc(N=Cc2ccc(N3CCOCC3)cc2)cc1`, the growth was 57.5%.
With `O=C1NC(=O)C(CSc2ccccc2)(c2ccccc2)N1` (stereo not given) the figure was 105%; with `COC(=O)[C@H]1CCCN1C(=O)[C@H]1CCCN1C(=O)[C@@H](Cc1c[nH]c2ccccc12)NC(=S)Nc1cc(C(F)(F)F)cc(C(F)(F)F)c1`, 21%.
Under `c1cc2ccc3cc2cc1CNCCN1CCNCc2ccc4ccc(cc4c2)CNCCN(CCNC3)CCNCc2ccc3ccc(cc3c2)CNCC1` stands -45.2% (active); under `CN1CCN(CCCn2c3c(sc4ncccc43)c(=O)n3nnc(-c4ccccc4)c23)CC1`, 98.6%.
As for `COc1ccc(CCN2C(=O)/C(=C/c3nc(CO)cs3)SC2=S)cc1`, the growth was 27%.
Under `CCOC(=O)c1c(NC(=O)c2ccc(C(C)(C)C)cc2)sc2cc(OCCN3CCCCC3)ccc12` stands 85.8%; under `COc1ccc(C(=O)N=Nc2c(O)n(C)c3ccccc23)cc1`, 95.2%; under `NC(=O)NC(=O)c1ccc(Cl)cc1`, 117%.
Under `CC(C)C[C@H](NC(=O)Cn1ccc(NCc2ccccc2)cc1=O)B(O)O` stands -41.2% (active).
Under `Fc1c[c-]c(-c2ccccn2)c(F)c1.Fc1c[c-]c(-c2ccccn2)c(F)c1.[Cl][Pt+].[Cl][Pt+].c1ccc([PH+](C[PH+](c2ccccc2)c2ccccc2)c2ccccc2)cc1` stands -2.28% (active).
Take `CCC(CCCN(CC)CCc1ccccc1)OC(=O)c1cc(OC)c(OC)c(OC)c1` (stereo not given): the growth was 93.1%.
Take `COc1cc(C2C=C(c3cccc(NC(C)=O)c3)Nc3ncnn32)cc(OC)c1OC` (stereo not given): the growth is 13.4%.
